The list is not random: actives were taken first. Their share in the collection is about 4%.
Beta cell apopt: inhibitors of cytokine-induced beta cell apoptosis, primary screen, luminescence. INS-1E cytokine-induced death, ATP luminescence, 48 h; percent of positive-control rescue, neutral wells zero. protection from apoptosis, % (test concentration not listed). 300,000 tested, 0.8% active. AID 435005, 2010;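 active = Every replicate reaches about 75%, or at least half do and their mean reaches it too, limit read from the data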;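 also: higher means more ATP so stronger rescue from cytokine killing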
CSC inhib: cancer stem cell viability inhibitors, primary screen, luminescence; cancer stem cell-like cells viability; inhibition, % at 7.5 µM; 300,000 tested, 1.1% active; AID 2717, 2010; in the data active = inhibition above about 75%; tested in HMLE shEcad cells
Gli-Sufu antag: Gli-Sufu pathway antagonists, primary screen, luciferase luminescence, Sufu-KO-LIGHT cells, uHTS | Sufu-KO-LIGHT fibroblasts, Gli luciferase reporter luminescence | inhibition, % at 5 µM | 340,000 tested, 0.74% active | AID 588413, 2011;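 active = inhibition above about 55%, limit read from the data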
Shn3 3UTR inh: reduction of Shn3 3'UTR firefly luciferase signal, primary screen, Schnurri-3 inhibitor project, cell-based, Clone20 osteoblasts, set 2. inhibition, % at 12.5 µM. 360,000 tested, 0.52% active. Clone20 osteoblast Shn3 3'UTR firefly luciferase, 24 h;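 active = mean inhibition of at least 75% with every replicate also reaching 75%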
PAX8 inh HTS: inhibitors of PAX8-driven TPO luciferase reporter, primary screen, RMG-I cells, single concentration | inhibition, % at 12.6 µM | 360,000 tested, 1.2% active | SteadyGlo, 24 h | AID 652154, 2013;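 active = mean replicate inhibition at least 60% with every replicate also reaching 60%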;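 also: luciferase light reporting Pax8 driven TPO promoter activity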
Mdm2-MdmX inh: inhibitors of human Mdm2-MdmX association, primary screen, cell-based, luminescence, split luciferase, SaOS-2, uHTS; Protein Mdm4 (Homo sapiens) + E3 ubiquitin-protein ligase Mdm2 (Homo sapiens), …; SaOS-2 split-luciferase Mdm2/MdmX complementation; inhibition, % at 8 µM; 330,000 tested, 3% active; AID 485346, 2010;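 active = inhibition of at least 50% at 8 µM in the primary screen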
Mdm2-MdmX conf: Mdm2-MdmX complex disruptors, retested hits, confirmation, luminescence, single concentration; shares compounds with Mdm2-MdmX inh; 10,000 tested, 55% active; Mdm2-MdmX binding, luminescent assay; inhibition, % at 8 µM; in the data active = inhibition above about 40%
FLuc counter: full-length luciferase signal inhibition, confirmation, counter-screen for Mdm2/MdmX interaction inhibitor project, cell-based, single concentration, SaOS-2 | inhibition, % at 8 µM | AID 504607, 2011 | shares compounds with Mdm2-MdmX inh | SaOS-2 full-length luciferase counterscreen, luminescence | 6,200 tested, 77% active;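 active = mean inhibition at 8 µM reaching about 37%, which flags the compound as non-specific, limit read from the data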;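 also: p53-null SaOS-2 cells with luciferase driven by a doxycycline-inducible promoter; compound on cells about two nights before reading with doxycycline added after day one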
A number is an active result; 0 = inactive; ? = inconclusive; - = not tested or not shown.

SMILES	Beta cell apopt	CSC inhib	Gli-Sufu antag	Shn3 3UTR inh	PAX8 inh HTS	Mdm2-MdmX inh	Mdm2-MdmX conf	FLuc counter
CCOc1ccc(-n2nnc3c(=O)n(CC(=O)Nc4cc(C)on4)cnc32)cc1	0	0	0	0	0	56	0	-
COc1ccc(/C=N/NC(=O)CSc2nnc(C)n2-c2ccccc2)c(OC)c1OC	0	0	0	0	-	0	-	-
COc1ccc(-c2c(-c3ccccc3OC)oc3ccccc23)cc1F	0	0	0	0	0	0	-	-
Oc1c(CN2CCc3ccccc3C2)cc(Cl)c2cccnc12	0	83.7	0	86.8	-	69.9	79.5	46.0
COC(=O)c1ccc(N2CCCCC2)c(NS(=O)(=O)c2ccc(C)cc2)c1	-	-	0	0	-	64.7	56.6	62.2
CCCNC(=O)N1CCC2(CC1)CN(C(=O)NC(C)C)[C@@H](CO)c1c2c2ccc(OC)cc2n1C	-	-	-	-	0	-	-	-
C[n+]1cc(-c2ccccc2)n2c1CCCCC2	0	-	0	0	-	0	-	-
COc1ccc(S(=O)(=O)Nc2ccc3c(c2)C(=O)N([C@@H](C)CO)C[C@H](C)[C@@H](CN(C)S(=O)(=O)c2c(C)noc2C)OCCCC[C@@H](C)O3)cc1	-	-	-	-	0	-	-	-
CN(C)CC(=O)Nc1ccc2c(c1)[C@@H]1C[C@H](CC(=O)N3CCOCC3)O[C@H](CO)[C@@H]1O2	-	-	-	-	0	-	-	-
C=CC[C@@H](CC(=O)N(CCO)Cc1ccccc1)C(=O)N[C@@H](COC(=O)[C@@H](CC=C)Cc1ccc(F)cc1)Cc1c[nH]c2ccccc12	0	-	0	0	0	76	0	-
CS(=O)(=O)N1[C@H](CO)[C@@H](c2ccc(C#Cc3cccc(F)c3)cc2)[C@@H]1C#N	-	-	-	-	0	-	-	-
CC(C)NC(=O)Nc1ccc2c(c1)C(=O)N([C@H](C)CO)C[C@H](C)[C@@H](CN(C)C(=O)NC(C)C)OCCCC[C@H](C)O2	-	-	-	-	0	-	-	-
Cc1noc(C)c1S(=O)(=O)Nc1ccc2c(c1)C(=O)N([C@H](C)CO)C[C@@H](C)[C@@H](CN(C)Cc1ccccc1)O2	-	-	-	-	0	-	-	-
Cc1cc(C(=O)Nc2cccc3c2O[C@H](CN(C)Cc2ccc(Oc4ccccc4)cc2)[C@H](C)CN([C@@H](C)CO)C3=O)n(C)n1	-	-	-	-	0	-	-	-
Cc1cccc(/C=N/NC(=O)c2c(-c3ccccc3)noc2C)c1O	92	0	0	?	0	67	69	0
C[C@H]1CN([C@@H](C)CO)C(=O)Cc2cc(NS(=O)(=O)c3cccs3)ccc2O[C@@H]1CN(C)Cc1ccc2c(c1)OCO2	-	-	-	-	0	-	-	-
C[C@H](CO)N1C[C@H](C)[C@@H](CN(C)C(=O)Nc2ccc(C(F)(F)F)cc2)Oc2c(NC(=O)Nc3ccc(C(F)(F)F)cc3)cccc2C1=O	0	105.7	0	0	0	83.8	0	-
COC(=O)c1[nH]c2ccc(Br)cc2c1NC(=O)CN1CCN(C2CCCCC2)CC1	0	0	0	0	0	99	99	51
COc1ccc(CNC(=O)C[C@@H]2CC[C@H]3[C@H](COc4ccc(NC(C)=O)cc4C(=O)N3C)O2)cc1	-	-	-	-	0	-	-	-
CNC(=O)c1ccc(-c2sc3nc(N4CCOCC4)c4c(c3c2N)CC(C)(C)OC4)o1	0	0	0	0	-	61	0	-
COc1ccccc1C1c2ccc3ccccc3c2Oc2ncn(CCN(C)C)c(=N)c21 (stereo unspecified)	0	84.7	0	0	0	100.3	85.1	37.8
O=C(c1ccc2c(c1)OCO2)N1CC(=O)N2[C@H](C1)[C@H](c1ccc(C#CCC3CCCC3)cc1)[C@@H]2CO	-	-	-	-	0	-	-	-
C=CCn1cc(CN2CCC(C(=O)Nc3ccc(Oc4cccnc4)cc3)CC2)c(C)n1	0	0	0	0	0	0	-	-
O=C1CC(N(CCc2ccccc2)C(=S)Nc2ccccc2)C(=O)N1c1ccc(Br)cc1 (stereo unspecified)	0	0	0	0	0	68.0	0	59.2
O=S(=O)(CCSc1ccccn1)c1nc2ccccc2s1	0	0	0	0	-	79.6	47.6	38.9
